Source: the supplement of paper PMC6089552
Screen size: about 3,200 compounds; about 300 (9.4%) showed activity. The full list was thinned out, with actives kept by preference.

Tested on: A673/TR/shEF
Assay: cell viability (LOESS-normalised, relative to median of negative controls) (log2 ratio); higher = more viable cells (less compound effect), active = hit call of the paper (over 3 MAD below the median)
Details: treatment time: 72 h
How it was run: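 A673/TR/shEF Ewing sarcoma cells (1,500 per well, 384-well plates) were grown with or without doxycycline to induce EWS-FLI1 shRNA knockdown, starting 24 h before compounds. Library compounds at two or more concentrations, with DMSO controls, were added for three days. Cell viability was read by CellTiter-Glo luminescence on an Envision reader, then LOESS-corrected per plate, divided by the median of negative controls and log2-transformed. Hits were wells at least three median absolute deviations from the median of all screened wells.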

[1] = 0.25 µM, library screen: screen2, EWS-FLI1 expression: high (no doxycycline)
[2] = 0.25 µM, library screen: screen2, EWS-FLI1 expression: low (doxycycline-induced shRNA knockdown)
[3] = 2.5 µM, library screen: screen2, EWS-FLI1 expression: high (no doxycycline)
[4] = 2.5 µM, library screen: screen2, EWS-FLI1 expression: low (doxycycline-induced shRNA knockdown)
[5] = 0.25 µM, library screen: screen1, EWS-FLI1 expression: high (no doxycycline)
[6] = 0.25 µM, library screen: screen1, EWS-FLI1 expression: low (doxycycline-induced shRNA knockdown)
[7] = 2.5 µM, library screen: screen1, EWS-FLI1 expression: high (no doxycycline)
[8] = 2.5 µM, library screen: screen1, EWS-FLI1 expression: low (doxycycline-induced shRNA knockdown)
[9] = 0.025 µM, library screen: screen2, EWS-FLI1 expression: high (no doxycycline)
[10] = 0.025 µM, library screen: screen2, EWS-FLI1 expression: low (doxycycline-induced shRNA knockdown)
[11] = 25 µM, library screen: screen2, EWS-FLI1 expression: high (no doxycycline)
[12] = 25 µM, library screen: screen2, EWS-FLI1 expression: low (doxycycline-induced shRNA knockdown)

Measured: cell viability (log2)

CCCCCCCCCCCCCC(=O)O[C@@H]1[C@@H](C)[C@@]2(O)[C@@H](C=C(CO)C[C@]3(O)C(=O)C(C)=C[C@@H]23)[C@@H]2C(C)(C)[C@]12OC(C)=O
active: [1] -0.184 | [2] -0.159 | [3] -0.478 | [4] -0.292

Oc1ccc2c3c1O[C@H]1c4[nH]c5ccccc5c4C[C@@]4(O)C(C2)N(CC2CC2)CCC314 (some centres not stated)
inactive: [1] 0.0893 | [2] 0.051 | [3] 0.0722 | [4] 0.0157

C[C@]12CCC3C(CC[C@H]4C[C@H](O)CC[C@]34C)C1CC[C@@H]2C(=O)CO (some centres not stated)
inactive: [1] 0.139 | [2] 0.0931 | [3] 0.0348 | [4] 0.0492

ClC1=C(Cl)C2(Cl)C3C(Cl)C(Cl)CC3C1(Cl)C2(Cl)Cl (configuration not stated)
inactive: [5] 0.143 | [6] 0.19 | [7] 0.185 | [8] 0.0908

CC(N)C(O)c1ccc(O)c(O)c1 (configuration not stated)
inactive: [5] 0.119 | [6] 0.0592 | [7] 0.146 | [8] 0.151

C#CCN[C@H](C)Cc1ccccc1
inactive: [1] 0.265 | [2] 0.101 | [3] 0.0823 | [4] 0.137

C=C(C)[C@H]1Cc2c(ccc3c(=O)c4c(oc23)COc2cc(OC)c(OC)cc2-4)O1
inactive: [5] 0.0952 | [6] -0.0101 | [7] 0.0848 | [8] -0.0847

COc1cc2c(cc1OC)[C@H]1C(=O)c3ccc4c(c3O[C@H]1CO2)C[C@@H](C(C)C)O4
active: [5] -1.56 | [6] -0.67 | [7] -2.2 | [8] -0.747

COc1cc2c(cc1OC)-c1c(oc3c4c(ccc3c1=O)OC(C(C)C)C4)CO2 (configuration not stated)
inactive: [5] 0.0422 | [6] 0.0484 | [7] 0.122 | [8] 0.0221

COc1cc2c(cc1OC)[C@@H]1C(=O)c3ccc4oc(C(C)C)cc4c3O[C@@H]1CO2
inactive: [5] 0.0223 | [6] 0.0518 | [8] -0.129
active: [7] -0.307

C=C(C)[C@H]1Cc2c(ccc3c2O[C@@H]2COc4cc(OC)c(OC)cc4[C@@H]2C3=O)O1
active: [5] -1.71 | [6] -0.663 | [1] -0.962 | [2] -0.539 | [7] -2.87 | [8] -1.24 | [3] -2.41 | [4] -0.955 | [11] -3.79 | [12] -1.03
inactive: [9] 0.0593 | [10] 0.0961

COc1cc2c(cc1OC)C1C(=O)c3ccc(O)c(CC=C(C)C)c3OC1CO2 (configuration not stated)
inactive: [5] 0.0263 | [6] 0.0494 | [7] 0.046 | [8] 0.0598

CCOP(=S)(OCC)SCn1c(=O)oc2cc(Cl)ccc21
inactive: [5] 0.0867 | [6] 0.153 | [7] 0.166 | [8] 0.163

CCOCN(C(=O)CCl)c1c(C)cccc1CC
inactive: [5] 0.105 | [6] 0.0121 | [7] 0.0903 | [8] -0.17

CC(=O)O[C@@H]1C2CC[C@@H]3C1(C[C@@H](O)[C@@]1(O)[C@@H](C[C@H](O)C1(C)C)[C@]3(C)O)C[C@@]2(C)O (some centres not stated)
inactive: [5] 0.0646 | [6] 0.00107 | [7] 0.0644 | [8] 0.0594

COc1cc2occc2c2oc(=O)ccc12
inactive: [5] 0.133 | [6] -0.00777 | [7] 0.146 | [8] 0.0199

CCOC(=O)CC(SP(=S)(OC)OC)C(=O)OCC (configuration not stated)
inactive: [5] 0.0518 | [6] 0.0626 | [7] 0.101 | [8] 0.14

CN[C@@H]1[C@@H](O)[C@@H](O[C@@H]2[C@@H](O)[C@H](O[C@H]3O[C@H](CN)CC[C@H]3N)[C@@H](N)C[C@H]2N)OC[C@]1(C)O
inactive: [5] 0.0502 | [6] -0.0312 | [7] 0.184 | [8] 0.0476

CC1(C)C2CC(=O)[C@]3(C)C(CC[C@@]4(C)[C@H](c5ccoc5)OC(=O)[C@H]5O[C@]543)[C@@]2(C)C=C[C@@H]1O (some centres not stated)
inactive: [5] 0.0868 | [6] 0.0799 | [7] 0.177 | [8] 0.105

Oc1cc2c(cc1O)[C@H]1c3ccccc3CN[C@@H]1CC2
inactive: [1] 0.0852 | [2] -0.0099 | [3] 0.117 | [4] 0.00998

CC(C)N(CCC(C(N)=O)(c1ccccc1)c1ccccn1)C(C)C (configuration not stated)
inactive: [5] 0.118 | [6] 0.068 | [1] 0.102 | [2] 0.0965 | [7] 0.167 | [8] 0.146 | [3] 0.0737 | [4] 0.0918

O=S1OCC2C(CO1)C1(Cl)C(Cl)=C(Cl)C2(Cl)C1(Cl)Cl (configuration not stated)
inactive: [5] 0.126 | [6] 0.0993 | [7] 0.0998 | [8] -2.97

COc1ccc(CCN)cc1O
inactive: [1] 0.19 | [2] 0.105 | [3] 0.0411 | [4] 0.0823

CC1(C)C2C[C@@H](O)[C@]3(C)C(CC[C@@]4(C)[C@H](c5ccoc5)OC(=O)[C@H]5O[C@]543)[C@@]2(C)[C@@H](O)C[C@H]1O (some centres not stated)
inactive: [5] 0.0675 | [6] 0.0959 | [7] 0.135 | [8] 0.0584

C[N+]1(C)[C@H]2CC(OC(=O)C(CO)c3ccccc3)C[C@H]1[C@H]1O[C@H]12 (some centres not stated)
inactive: [1] 0.258 | [2] 0.0872 | [3] 0.133 | [4] -0.00973

CO[C@H]1[C@H](O)[C@H](O[C@H]2CC[C@@]3(C)[C@H](CC[C@@H]4[C@@H]3CC[C@]3(C)[C@@H](C5=CC(=O)OC5)CC[C@]43O)C2)O[C@@H](C)[C@@H]1O
active: [7] -4.02 | [8] -4.27
inactive: [5] 0.0843 | [6] 0.064

CO[C@H]1[C@H](O)[C@H](O[C@H]2CC[C@@]3(C=O)[C@H](CC[C@@H]4[C@@H]3CC[C@]3(C)[C@@H](C5=CC(=O)OC5)CC[C@]43O)C2)O[C@@H](C)[C@@H]1O
active: [5] -3.17 | [6] -3.22 | [7] -3.52 | [8] -4.22

C[C@@H]1[C@H](O)[C@@H](C)/C=C/C=C/CC/C=C/C=C/C=C/C=C/C(O[C@H]2O[C@H](C)[C@@H](O)[C@H](N)[C@@H]2O)CC2O[C@](O)(CC(O)C(O)CCC(O)CC(O)CC(O)CC(=O)O[C@H]1C)CC(O)C2C(=O)O (some centres not stated)
inactive: 0.103 µM, library screen: screen3, EWS-FLI1 expression: high (no doxycycline) 0.0278 | 0.103 µM, library screen: screen3, EWS-FLI1 expression: low (doxycycline-induced shRNA knockdown) 0.00627 | [5] 0.0655 | [6] 0.0679 | 0.308 µM, library screen: screen3, EWS-FLI1 expression: high (no doxycycline) 0.00683 | 0.308 µM, library screen: screen3, EWS-FLI1 expression: low (doxycycline-induced shRNA knockdown) 0.0137 | 0.926 µM, library screen: screen3, EWS-FLI1 expression: high (no doxycycline) 0.00828 | 0.926 µM, library screen: screen3, EWS-FLI1 expression: low (doxycycline-induced shRNA knockdown) 0.0539 | [7] 0.133 | [8] 0.104 | 2.8 µM, library screen: screen3, EWS-FLI1 expression: high (no doxycycline) -0.00919 | 2.8 µM, library screen: screen3, EWS-FLI1 expression: low (doxycycline-induced shRNA knockdown) 0.0174 | 8.3 µM, library screen: screen3, EWS-FLI1 expression: high (no doxycycline) 0.0134 | 8.3 µM, library screen: screen3, EWS-FLI1 expression: low (doxycycline-induced shRNA knockdown) 0.0644 | 25 µM, library screen: screen3, EWS-FLI1 expression: high (no doxycycline) 0.0075 | 25 µM, library screen: screen3, EWS-FLI1 expression: low (doxycycline-induced shRNA knockdown) 0.0194

CN=C1CN(O)C(c2ccccc2)=c2cc(Cl)ccc2=N1
inactive: [5] 0.0853 | [6] 0.0654 | [7] 0.0997 | [8] 0.0898

CCN1C[C@]2(C)CC[C@H](OC)[C@@]34C1[C@]1(OCO[C@@]15C[C@H](OC)[C@H]1C[C@]3(O)[C@@H]5[C@H]1OC)[C@@H](OC(C)=O)[C@H]24
inactive: [5] 0.0895 | [6] 0.0208 | [7] 0.12 | [8] 0.0444

C=CCN1CC[C@]23c4c5ccc(O)c4O[C@@H]2/C(=N/N=C2\CC[C@@]4(O)C6Cc7ccc(O)c8c7[C@@]4(CCN6CC=C)[C@@H]2O8)CC[C@@]3(O)C1C5
inactive: [1] 0.27 | [2] 0.119 | [3] 0.0736 | [4] 0.0511

S=C=NCc1ccccc1
inactive: [5] 0.0421 | [6] 0.0817 | [7] 0.0546 | [8] 0.123

CCOP(=S)(OCC)Oc1ccc2c(C)c(Cl)c(=O)oc2c1
inactive: [5] -0.0154 | [6] -0.0116 | [7] 0.000589 | [8] -0.0198

COc1c2c(cc3c1OCO3)CC[N+](C)=C2
inactive: [5] 0.122 | [6] 0.157 | [7] 0.0941 | [8] 0.18

COc1ccc(C(=O)OC2CCC3(C)C4CCC5[C@]6(O)C[C@H](O)[C@@]7(O)C(CN8CC(C)CCC8[C@@]7(C)O)[C@]6(O)C[C@@]53O[C@]24O)cc1OC (some centres not stated)
inactive: [5] 0.0564 | [6] 0.0531 | [7] 0.0896 | [8] 0.133

S=C=Nc1cccc(C2(N3CCCCC3)CCCCC2)c1
inactive: [1] 0.168 | [2] 0.105 | [3] 0.16 | [4] 0.118

NCCCP(=O)(O)O
inactive: [1] 0.138 | [2] 0.0766 | [3] 0.114 | [4] 0.116

O=C1C=CC(=O)c2c(O)cccc21
inactive: [9] 0.123 | [10] 0.0947 | [5] 0.185 | [6] 0.0663 | [1] 0.0843 | [2] 0.00401 | [7] 0.153 | [8] 0.0956 | [3] 0.273 | [4] 0.125
active: [11] -0.0924 | [12] -0.0926

CCCCCCC(C)(C)c1ccc([C@H]2C[C@@H](O)CC[C@H]2CCCO)c(O)c1
inactive: [1] 0.0289 | [2] 0.103 | [3] 0.129 | [4] 0.122

CCc1cccc(C)c1N(C(=O)CCl)C(C)COC (configuration not stated)
inactive: [5] 0.0561 | [6] 0.0711 | [7] 0.0898 | [8] 0.0634
